Reference: the supplement of paper PMC8728848
Only a selection was taken, and the strongest signals are over-represented in it overall.

Tests used:
Assay in all cases: glycan array binding signal (z-score within array); higher = stronger binding
Details in all cases: glycan notation: IUPAC condensed, linker removed
Fuc(a1-2)Gal(b1-3)GlcNAc = target: Fuc(a1-2)Gal(b1-3)GlcNAc
Procedure, shortened: (§1)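 Glycan array data came from 3228 arrays in the Consortium for Functional Glycomics database, and only arrays with an available protein sequence were kept. Glycan names were put into IUPAC-condensed notation, and columns mapping to the same glycan were averaged. The binding signal is a within-array Z-score, averaged across arrays of one protein sequence run at different concentrations or buffers and across linkers. A negative Z-score can be read as non-binding.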

[1] = target: Fuc(a1-2)Gal(b1-4)GlcNAc(b1-2)Man(a1-3)[Fuc(a1-2)Gal(b1-4)GlcNAc(b1-2)Man(a1-6)]Man(b1-4)GlcNAc(b1-4)[Fuc(a1-6)]GlcNAc
Procedure, shortened: as §1

[2] = target: Fuc(a1-2)Gal(b1-4)GlcNAc6S
Procedure, shortened: as §1

[3] = target: Fuc(a1-2)Gal(b1-4)[Fuc(a1-3)]GlcNAc(b1-3)Gal(b1-4)[Fuc(a1-3)]GlcNAc(b1-3)Gal(b1-4)[Fuc(a1-3)]GlcNAc
Procedure, shortened: as §1

[4] = target: Fuc(a1-2)[Gal(a1-3)]Gal(b1-4)GlcNAc(b1-2)Man(a1-3)[Fuc(a1-2)[Gal(a1-3)]Gal(b1-4)GlcNAc(b1-2)Man(a1-6)]Man(b1-4)GlcNAc(b1-4)[Fuc(a1-6)]GlcNAc
Procedure, shortened: as §1

[5] = target: Fuc(a1-2)[GalNAc(a1-3)]Gal(b1-3)GlcNAc(b1-2)Man(a1-3)[Fuc(a1-2)[GalNAc(a1-3)]Gal(b1-3)GlcNAc(b1-2)Man(a1-6)]Man(b1-4)GlcNAc(b1-4)[Fuc(a1-6)]GlcNAc
Procedure, shortened: as §1

[6] = target: Gal(a1-3)Gal(b1-3)GlcNAc(b1-3)GalNAc
Procedure, shortened: as §1

[7] = target: Gal(b1-3)GlcNAc(a1-6)Gal(b1-4)GlcNAc
Procedure, shortened: as §1

[8] = target: Gal(b1-3)GlcNAc(b1-2)[Gal(b1-3)GlcNAc(b1-6)]Man(a1-6)[Gal(b1-3)GlcNAc(b1-2)Man(a1-3)]Man(b1-4)GlcNAc(b1-4)GlcNAc
Procedure, shortened: as §1

[9] = target: Gal(b1-3)GlcNAc(b1-3)Gal(b1-4)GlcNAc(b1-2)[Gal(b1-3)GlcNAc(b1-3)Gal(b1-4)GlcNAc(b1-6)]Man(a1-6)[Gal(b1-3)GlcNAc(b1-3)Gal(b1-4)GlcNAc(b1-2)Man(a1-3)]Man(b1-4)GlcNAc(b1-4)[Fuc(a1-6)]GlcNAc
Procedure, shortened: as §1

[10] = target: Gal(b1-3)GlcNAc(b1-3)Gal(b1-4)GlcNAc(b1-3)Gal(b1-4)GlcNAc(b1-2)[Gal(b1-3)GlcNAc(b1-3)Gal(b1-4)GlcNAc(b1-3)Gal(b1-4)GlcNAc(b1-6)]Man(a1-6)[Gal(b1-3)GlcNAc(b1-3)Gal(b1-4)GlcNAc(b1-3)Gal(b1-4)GlcNAc(b1-2)Man(a1-3)]Man(b1-4)GlcNAc(b1-4)[Fuc(a1-6)]GlcNAc
Procedure, shortened: as §1

[11] = target: Gal(b1-4)GalNAc(b1-3)[Fuc(a1-2)]Gal(b1-4)GlcNAc
Procedure, shortened: as §1

[12] = target: Gal(b1-4)GlcNAc(b1-3)Gal(b1-4)GlcNAc(b1-2)Man(a1-3)[Gal(b1-4)GlcNAc(b1-3)Gal(b1-4)GlcNAc(b1-2)Man(a1-6)]Man(b1-4)GlcNAc(b1-4)GlcNAc
Procedure, shortened: as §1

[13] = target: Gal(b1-4)GlcNAc(b1-3)Gal(b1-4)GlcNAc(b1-3)Gal(b1-4)GlcNAc(b1-3)Gal(b1-4)GlcNAc(b1-3)Gal(b1-4)GlcNAc(b1-3)Gal(b1-4)GlcNAc(b1-2)Man(a1-3)[Gal(b1-4)GlcNAc(b1-3)Gal(b1-4)GlcNAc(b1-3)Gal(b1-4)GlcNAc(b1-3)Gal(b1-4)GlcNAc(b1-3)Gal(b1-4)GlcNAc(b1-3)Gal(b1-4)GlcNAc(b1-2)Man(a1-6)]Man(b1-4)GlcNAc(b1-4)GlcNAc
Procedure, shortened: as §1

[14] = target: Gal(b1-4)GlcNAc(b1-6)[Gal(b1-4)GlcNAc(b1-3)]GalNAc
Procedure, shortened: as §1

Gal3S(b1-4)Glc = target: Gal3S(b1-4)Glc
Procedure, shortened: as §1

Gal6S(b1-4)GlcNAc = target: Gal6S(b1-4)GlcNAc
Procedure, shortened: as §1

[15] = target: GalNAc(b1-4)GlcNAc(b1-2)Man
Procedure, shortened: as §1

GalNAc(b1-4)GlcNAc6S = target: GalNAc(b1-4)GlcNAc6S
Procedure, shortened: as §1

GalNAc(b1-6)GalNAc = target: GalNAc(b1-6)GalNAc
Procedure, shortened: as §1

[16] = target: GlcNAc(b1-2)Man(a1-3)[GlcNAc(b1-4)][GlcNAc(b1-2)Man(a1-6)]Man(b1-4)GlcNAc(b1-4)[Fuc(a1-6)]GlcNAc
Procedure, shortened: as §1

[17] = target: GlcNAc(b1-2)[GlcNAc(b1-6)]Man(a1-6)[GlcNAc(b1-2)Man(a1-3)]Man(b1-4)GlcNAc(b1-4)GlcNAc
Procedure, shortened: as §1

[18] = target: GlcNAc(b1-3)Gal(b1-4)GlcNAc(b1-3)Gal(b1-4)GlcNAc(b1-2)Man(a1-3)[GlcNAc(b1-3)Gal(b1-4)GlcNAc(b1-3)Gal(b1-4)GlcNAc(b1-2)Man(a1-6)]Man(b1-4)GlcNAc(b1-4)[Fuc(a1-6)]GlcNAc
Procedure, shortened: as §1

B1: Pwp4 (Candida glabrata) (protein)
chain: MGSSHHHHHHSSGLVPRGSHMASVGNPITVSNVCSFPKNWHRTAGFRALTARLGIGIQSDSYKELLNYPGTFQLTTQQSSTTKPNFQISGLVGNIYGLTIVPSYLLVELTGYFVPPVSGEYTFSLEGSDDAAIIFIANPSTFKCGHVEDWPTAYDNDVTVTESIHATRTIYMIEGVAYPIRIAYYNGLSLGKLQASFTDPEGVKRVDWNGYIWRYDSCDTCSYV
- glycan array binding signal (z-score) (Fuc(a1-2)Gal(b1-3)GlcNAc): -0.913
- glycan array binding signal (z-score) [1]: 0.039
- glycan array binding signal (z-score) [2]: -0.4
- glycan array binding signal (z-score) [3]: 1.61
- glycan array binding signal (z-score) [4]: -0.415
- glycan array binding signal (z-score) [5]: -0.763
- glycan array binding signal (z-score) [6]: -0.55
- glycan array binding signal (z-score) [7]: 2.97
- glycan array binding signal (z-score) [8]: -0.162
- glycan array binding signal (z-score) [9]: 5.18
- glycan array binding signal (z-score) [10]: 2.9
- glycan array binding signal (z-score) [11]: -0.019
- glycan array binding signal (z-score) [12]: 0.09
- glycan array binding signal (z-score) [13]: 3.83
- glycan array binding signal (z-score) [14]: 0.033
- glycan array binding signal (z-score) (Gal3S(b1-4)Glc): -0.366
- glycan array binding signal (z-score) (Gal6S(b1-4)GlcNAc): -0.68
- glycan array binding signal (z-score) [15]: -0.392
- glycan array binding signal (z-score) (GalNAc(b1-4)GlcNAc6S): -0.423
- glycan array binding signal (z-score) (GalNAc(b1-6)GalNAc): -0.402
- glycan array binding signal (z-score) [16]: -1
- glycan array binding signal (z-score) [17]: 7.51
- glycan array binding signal (z-score) [18]: 1.26
